This is an account of results in publication PMC7862700, “An all-to-all approach to the identification of sequence-specific readers for epigenetic DNA modifications on cytosine”.

Assay in all cases: DAPPL (digital affinity profiling via proximity ligation, sequencing); 10 mM Tris-HCl pH 7.5, 50 mM NaCl, 1 mM DTT, 4% glycerol, room temperature, 30 min; GST-TFs on glutathione beads, 16-mer random dsDNA library, 0.1% formaldehyde crosslink after washing; high values mean tight binding
Test [1] addresses T1, FLI1 (Homo sapiens, UniProt Q01543 1-452).
T1 sequence: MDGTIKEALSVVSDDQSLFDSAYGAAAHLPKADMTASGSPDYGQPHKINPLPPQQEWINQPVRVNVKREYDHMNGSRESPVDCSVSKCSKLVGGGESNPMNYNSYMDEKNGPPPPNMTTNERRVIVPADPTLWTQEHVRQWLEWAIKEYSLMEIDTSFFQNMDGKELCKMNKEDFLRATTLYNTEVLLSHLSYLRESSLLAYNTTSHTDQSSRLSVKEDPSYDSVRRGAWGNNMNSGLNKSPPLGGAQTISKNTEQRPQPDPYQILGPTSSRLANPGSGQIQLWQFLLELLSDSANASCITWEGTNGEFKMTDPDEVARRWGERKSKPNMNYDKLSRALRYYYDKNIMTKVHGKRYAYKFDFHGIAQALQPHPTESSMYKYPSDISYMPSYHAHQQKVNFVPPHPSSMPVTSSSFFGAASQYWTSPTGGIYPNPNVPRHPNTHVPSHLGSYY
The note with it: protein: recombinant; tags: N-terminal GST; dsDNA, one strand shown. The gist of the method:
(§1)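 Each value of binding signal is a hexamer's read frequency for a factor divided by the same hexamer's frequency in the tag-only sample. Barcoded, bead-captured GST fusions of human transcription factors made in yeast were pooled with that sample and incubated with 200 nmole of a random double-stranded 16-mer DNA library in Tris/NaCl/DTT/glycerol buffer at room temperature for 30 min. Washing, 0.1% formaldehyde crosslinking, proximity ligation, PCR and Illumina NextSeq500 sequencing followed.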

Test [2] deals with T2, ELK1 (Homo sapiens, UniProt P19419 1-428).
T2 sequence: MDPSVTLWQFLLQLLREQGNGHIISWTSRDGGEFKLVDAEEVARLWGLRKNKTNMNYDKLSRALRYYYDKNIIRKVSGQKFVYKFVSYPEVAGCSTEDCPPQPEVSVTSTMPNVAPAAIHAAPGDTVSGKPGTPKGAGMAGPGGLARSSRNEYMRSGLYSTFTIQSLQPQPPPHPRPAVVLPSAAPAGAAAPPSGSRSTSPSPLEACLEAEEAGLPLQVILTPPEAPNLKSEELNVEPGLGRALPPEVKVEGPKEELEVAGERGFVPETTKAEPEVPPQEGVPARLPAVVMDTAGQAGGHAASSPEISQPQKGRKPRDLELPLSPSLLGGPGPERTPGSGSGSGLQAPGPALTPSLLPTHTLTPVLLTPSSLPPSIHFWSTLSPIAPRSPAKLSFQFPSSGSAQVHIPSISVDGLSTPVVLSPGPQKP
To be noted: protein: recombinant; tags: N-terminal GST; dsDNA, one strand shown. The gist of the method:
as §1

Test [3] deals with T3, GABPA (Homo sapiens, UniProt Q06546 1-454).
T3 sequence: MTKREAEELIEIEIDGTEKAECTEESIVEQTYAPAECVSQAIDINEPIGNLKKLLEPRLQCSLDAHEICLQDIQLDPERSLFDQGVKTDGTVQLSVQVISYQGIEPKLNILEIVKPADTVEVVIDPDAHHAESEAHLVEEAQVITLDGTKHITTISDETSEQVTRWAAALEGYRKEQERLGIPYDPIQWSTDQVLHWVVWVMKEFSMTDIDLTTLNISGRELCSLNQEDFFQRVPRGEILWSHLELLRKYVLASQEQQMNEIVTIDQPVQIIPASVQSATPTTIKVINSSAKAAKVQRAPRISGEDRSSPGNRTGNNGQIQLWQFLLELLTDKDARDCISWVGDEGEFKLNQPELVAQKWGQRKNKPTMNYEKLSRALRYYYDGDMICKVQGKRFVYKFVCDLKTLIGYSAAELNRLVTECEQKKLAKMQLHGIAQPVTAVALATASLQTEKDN
The note with it: protein: recombinant; tags: N-terminal GST; dsDNA, one strand shown. An outline of the steps: as §1

In test [4] the target is T4, ERG (Homo sapiens, UniProt P11308 1-479).
T4 sequence: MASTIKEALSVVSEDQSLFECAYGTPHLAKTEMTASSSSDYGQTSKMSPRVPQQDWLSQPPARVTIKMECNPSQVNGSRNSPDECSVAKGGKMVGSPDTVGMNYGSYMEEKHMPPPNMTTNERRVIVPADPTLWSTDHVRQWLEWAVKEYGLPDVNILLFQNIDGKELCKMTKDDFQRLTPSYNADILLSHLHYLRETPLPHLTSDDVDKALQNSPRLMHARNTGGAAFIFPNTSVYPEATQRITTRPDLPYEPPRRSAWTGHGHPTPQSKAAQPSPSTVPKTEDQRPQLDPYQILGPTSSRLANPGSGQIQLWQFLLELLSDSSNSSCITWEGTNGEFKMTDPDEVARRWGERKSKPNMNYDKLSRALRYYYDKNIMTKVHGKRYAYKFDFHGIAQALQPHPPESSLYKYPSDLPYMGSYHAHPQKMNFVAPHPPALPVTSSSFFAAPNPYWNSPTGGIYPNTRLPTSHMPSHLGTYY
To be noted: protein: recombinant; tags: N-terminal GST; dsDNA, one strand shown. The gist of the method: as §1

Test [5] has as its target ELF1 (Homo sapiens, UniProt P32519 1-619). To be noted: protein: recombinant; tags: N-terminal GST; dsDNA, one strand shown. The gist of the method:
as §1

Test [6] addresses T5, EHF (Homo sapiens, UniProt Q9NZC4 1-300).
T5 sequence: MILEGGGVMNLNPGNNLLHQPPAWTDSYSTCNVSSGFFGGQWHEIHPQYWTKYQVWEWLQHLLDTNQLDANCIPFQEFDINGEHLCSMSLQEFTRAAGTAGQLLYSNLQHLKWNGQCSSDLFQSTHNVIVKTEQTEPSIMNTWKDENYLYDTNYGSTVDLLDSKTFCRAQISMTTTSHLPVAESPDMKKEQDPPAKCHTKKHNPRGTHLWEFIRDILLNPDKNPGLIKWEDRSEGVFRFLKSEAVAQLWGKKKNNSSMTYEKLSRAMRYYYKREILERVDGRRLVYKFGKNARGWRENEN
The note with it: protein: recombinant; tags: N-terminal GST; dsDNA, one strand shown. The gist of the method:
as §1

For test [7], the target named is SPI1 (Homo sapiens, UniProt P17947 1-270). The note with it: protein: recombinant; tags: N-terminal GST; dsDNA, one strand shown. The gist of the method: as §1
The target of test [8] is SPIB (Homo sapiens, UniProt Q01892 1-262). The note with it: protein: recombinant; tags: N-terminal GST; dsDNA, one strand shown. An outline of the steps:
as §1

The target in test [9] is T6, ELK3 (Homo sapiens, UniProt P41970 1-407).
T6 sequence: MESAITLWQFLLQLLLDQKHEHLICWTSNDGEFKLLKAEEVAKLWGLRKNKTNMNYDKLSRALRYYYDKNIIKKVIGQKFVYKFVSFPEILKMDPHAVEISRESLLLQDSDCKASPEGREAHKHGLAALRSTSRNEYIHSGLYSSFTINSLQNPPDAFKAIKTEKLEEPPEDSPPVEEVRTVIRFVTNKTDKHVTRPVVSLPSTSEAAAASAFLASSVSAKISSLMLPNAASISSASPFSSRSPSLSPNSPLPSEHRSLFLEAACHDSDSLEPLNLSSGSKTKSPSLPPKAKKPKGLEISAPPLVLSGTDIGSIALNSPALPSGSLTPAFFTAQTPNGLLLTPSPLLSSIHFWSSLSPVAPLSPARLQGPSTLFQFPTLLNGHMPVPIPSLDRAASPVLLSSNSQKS
To be noted: protein: recombinant; tags: N-terminal GST; dsDNA, one strand shown. The gist of the method: as §1

In test [10] the target is T7, FEV (Homo sapiens, UniProt Q99581 1-238).
T7 sequence: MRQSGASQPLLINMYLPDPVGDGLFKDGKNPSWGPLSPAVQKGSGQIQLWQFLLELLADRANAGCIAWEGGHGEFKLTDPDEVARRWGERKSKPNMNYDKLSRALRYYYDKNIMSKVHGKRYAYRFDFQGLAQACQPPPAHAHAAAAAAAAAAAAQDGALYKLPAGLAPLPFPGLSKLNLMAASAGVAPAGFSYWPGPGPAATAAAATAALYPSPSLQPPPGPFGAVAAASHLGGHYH
The note with it: protein: recombinant; tags: N-terminal GST; dsDNA, one strand shown. An outline of the steps:
as §1

Test [11] has as its target ETV5 (Homo sapiens, UniProt P41161 1-510). The note with it: protein: recombinant; tags: N-terminal GST; dsDNA, one strand shown. An outline of the steps:
as §1

Test [12] concerns the target HSF1 (Homo sapiens, UniProt Q00613 1-529). To be noted: protein: recombinant; tags: N-terminal GST; chain copies: 3; dsDNA, one strand shown. The gist of the method:
as §1

The target in test [13] is ELF4 (Homo sapiens, UniProt Q99607 1-663). The note with it: protein: recombinant; tags: N-terminal GST; dsDNA, one strand shown. The gist of the method:
as §1

The target in test [14] is T8, ETV2 (Homo sapiens, UniProt O00321 1-342).
T8 sequence: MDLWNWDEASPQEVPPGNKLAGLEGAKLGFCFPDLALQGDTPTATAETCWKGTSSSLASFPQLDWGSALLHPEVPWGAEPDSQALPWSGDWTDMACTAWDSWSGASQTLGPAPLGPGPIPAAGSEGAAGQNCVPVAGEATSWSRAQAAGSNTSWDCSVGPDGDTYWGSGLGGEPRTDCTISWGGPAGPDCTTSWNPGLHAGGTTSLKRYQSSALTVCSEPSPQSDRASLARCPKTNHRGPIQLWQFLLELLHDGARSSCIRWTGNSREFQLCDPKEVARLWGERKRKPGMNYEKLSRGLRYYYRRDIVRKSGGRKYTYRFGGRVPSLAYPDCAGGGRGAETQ
The note with it: protein: recombinant; tags: N-terminal GST; dsDNA, one strand shown. The gist of the method: as §1

For test [15], the target named is T9, ELF3 (Homo sapiens, UniProt P78545 1-371).
T9 sequence: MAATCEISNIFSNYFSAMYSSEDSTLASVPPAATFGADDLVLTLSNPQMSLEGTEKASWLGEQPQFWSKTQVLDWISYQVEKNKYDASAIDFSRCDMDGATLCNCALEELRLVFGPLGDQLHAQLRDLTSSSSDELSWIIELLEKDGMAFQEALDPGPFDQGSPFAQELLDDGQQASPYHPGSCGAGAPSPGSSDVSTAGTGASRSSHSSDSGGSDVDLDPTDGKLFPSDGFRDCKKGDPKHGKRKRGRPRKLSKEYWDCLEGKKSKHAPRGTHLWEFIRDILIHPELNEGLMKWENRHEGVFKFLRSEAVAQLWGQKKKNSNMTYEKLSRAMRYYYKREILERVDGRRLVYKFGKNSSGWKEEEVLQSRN
The note with it: protein: recombinant; tags: N-terminal GST; dsDNA, one strand shown. The gist of the method:
as §1

The target of test [16] is CRX (Homo sapiens, UniProt O43186 1-299). The note with it: protein: recombinant; tags: N-terminal GST; dsDNA, one strand shown. The gist of the method:
as §1

ETV5, sequence (P41161 whole entry): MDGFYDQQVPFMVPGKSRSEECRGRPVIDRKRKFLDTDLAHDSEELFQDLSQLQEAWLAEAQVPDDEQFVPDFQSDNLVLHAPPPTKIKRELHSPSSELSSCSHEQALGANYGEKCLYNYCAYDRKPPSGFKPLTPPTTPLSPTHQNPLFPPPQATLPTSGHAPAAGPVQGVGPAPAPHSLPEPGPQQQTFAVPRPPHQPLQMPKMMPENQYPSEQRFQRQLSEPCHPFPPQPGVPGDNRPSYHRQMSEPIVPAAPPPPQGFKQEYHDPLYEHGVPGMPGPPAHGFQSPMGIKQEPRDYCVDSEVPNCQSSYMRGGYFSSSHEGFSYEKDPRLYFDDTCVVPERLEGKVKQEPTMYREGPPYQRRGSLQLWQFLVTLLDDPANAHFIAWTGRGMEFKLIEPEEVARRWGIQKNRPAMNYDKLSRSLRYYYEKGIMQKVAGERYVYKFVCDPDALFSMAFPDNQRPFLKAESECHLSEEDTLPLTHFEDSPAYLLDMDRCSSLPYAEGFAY
CRX, sequence (O43186 whole entry): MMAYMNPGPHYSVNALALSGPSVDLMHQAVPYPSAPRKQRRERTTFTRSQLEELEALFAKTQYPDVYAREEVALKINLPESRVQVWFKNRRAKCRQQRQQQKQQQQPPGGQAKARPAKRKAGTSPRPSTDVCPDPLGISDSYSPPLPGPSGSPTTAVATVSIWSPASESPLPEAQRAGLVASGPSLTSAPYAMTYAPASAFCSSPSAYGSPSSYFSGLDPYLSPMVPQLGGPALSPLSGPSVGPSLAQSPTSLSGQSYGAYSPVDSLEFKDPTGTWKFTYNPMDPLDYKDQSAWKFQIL
HSF1, sequence (Q00613 whole entry): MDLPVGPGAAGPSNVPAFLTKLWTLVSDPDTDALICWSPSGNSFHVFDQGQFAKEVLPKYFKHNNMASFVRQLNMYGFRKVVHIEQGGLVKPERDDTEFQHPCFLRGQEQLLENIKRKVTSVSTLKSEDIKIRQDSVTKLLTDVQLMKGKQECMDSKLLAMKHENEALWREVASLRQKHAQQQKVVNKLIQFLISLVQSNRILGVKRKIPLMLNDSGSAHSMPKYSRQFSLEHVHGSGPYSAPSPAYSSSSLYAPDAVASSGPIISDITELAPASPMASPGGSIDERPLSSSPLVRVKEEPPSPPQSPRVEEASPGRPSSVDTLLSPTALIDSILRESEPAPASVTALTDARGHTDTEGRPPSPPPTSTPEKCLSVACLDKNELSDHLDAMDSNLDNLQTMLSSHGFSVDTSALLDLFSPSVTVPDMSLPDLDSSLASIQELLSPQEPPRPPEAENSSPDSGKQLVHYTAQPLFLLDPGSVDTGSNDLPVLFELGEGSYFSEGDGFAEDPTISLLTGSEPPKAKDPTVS
ELF1, sequence (P32519 whole entry): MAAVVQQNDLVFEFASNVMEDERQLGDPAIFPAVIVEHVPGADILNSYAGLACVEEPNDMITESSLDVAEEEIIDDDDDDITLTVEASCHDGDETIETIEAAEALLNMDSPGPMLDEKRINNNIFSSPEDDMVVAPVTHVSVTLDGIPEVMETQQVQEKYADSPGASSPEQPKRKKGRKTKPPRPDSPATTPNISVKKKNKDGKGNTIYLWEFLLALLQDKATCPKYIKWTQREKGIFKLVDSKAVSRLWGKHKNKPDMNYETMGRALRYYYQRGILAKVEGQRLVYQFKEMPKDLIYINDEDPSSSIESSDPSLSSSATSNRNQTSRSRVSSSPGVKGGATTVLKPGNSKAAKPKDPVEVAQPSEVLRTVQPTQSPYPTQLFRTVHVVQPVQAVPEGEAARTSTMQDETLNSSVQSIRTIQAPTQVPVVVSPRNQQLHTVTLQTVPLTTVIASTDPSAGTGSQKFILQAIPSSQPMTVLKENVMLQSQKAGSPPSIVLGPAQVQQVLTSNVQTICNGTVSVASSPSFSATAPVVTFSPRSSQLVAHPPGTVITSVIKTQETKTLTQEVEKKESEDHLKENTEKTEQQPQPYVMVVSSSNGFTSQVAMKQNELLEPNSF
SPIB, sequence (Q01892 whole entry): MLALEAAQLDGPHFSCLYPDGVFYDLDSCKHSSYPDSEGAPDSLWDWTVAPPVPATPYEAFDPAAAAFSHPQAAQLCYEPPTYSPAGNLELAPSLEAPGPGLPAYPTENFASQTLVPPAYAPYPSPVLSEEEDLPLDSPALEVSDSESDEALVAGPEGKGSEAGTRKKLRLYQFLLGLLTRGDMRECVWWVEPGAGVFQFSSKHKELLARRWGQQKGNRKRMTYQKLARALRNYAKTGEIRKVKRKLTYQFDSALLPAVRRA
ELF4, sequence (Q99607 whole entry): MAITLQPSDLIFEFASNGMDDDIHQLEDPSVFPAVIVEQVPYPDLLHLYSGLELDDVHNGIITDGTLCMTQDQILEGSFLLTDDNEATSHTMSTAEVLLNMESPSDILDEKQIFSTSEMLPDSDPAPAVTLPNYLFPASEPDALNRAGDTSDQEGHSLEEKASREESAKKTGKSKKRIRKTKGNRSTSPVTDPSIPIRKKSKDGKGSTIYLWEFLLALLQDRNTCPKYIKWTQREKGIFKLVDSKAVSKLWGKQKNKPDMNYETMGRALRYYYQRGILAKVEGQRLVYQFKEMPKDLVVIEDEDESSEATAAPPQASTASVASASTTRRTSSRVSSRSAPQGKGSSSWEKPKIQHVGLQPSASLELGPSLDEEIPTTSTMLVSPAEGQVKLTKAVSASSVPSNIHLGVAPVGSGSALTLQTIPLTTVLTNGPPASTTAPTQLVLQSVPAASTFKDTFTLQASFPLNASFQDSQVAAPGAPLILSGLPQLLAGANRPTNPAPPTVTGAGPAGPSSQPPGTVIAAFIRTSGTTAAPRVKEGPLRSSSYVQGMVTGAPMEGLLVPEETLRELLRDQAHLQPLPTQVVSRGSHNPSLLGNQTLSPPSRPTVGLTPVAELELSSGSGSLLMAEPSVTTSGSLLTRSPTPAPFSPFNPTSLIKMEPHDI

Regarding GAACAT, the binding signal in test [1] is 1.01 fold enrichment (6-mer frequency, TF over GST control); in [2], 1.02 fold enrichment (6-mer frequency, TF over GST control); in [3], 1.09 fold enrichment (6-mer frequency, TF over GST control); in [4], 1.03 fold enrichment (6-mer frequency, TF over GST control); in [5] it was 1.02 fold enrichment (6-mer frequency, TF over GST control); in test [6] it was 1.05 fold enrichment (6-mer frequency, TF over GST control). The binding signal in test [7] was 1.04 fold enrichment (6-mer frequency, TF over GST control); in test [8], 1.01 fold enrichment (6-mer frequency, TF over GST control); in [9] it was 1.16 fold enrichment (6-mer frequency, TF over GST control); in test [10] it was 1.01 fold enrichment (6-mer frequency, TF over GST control); in test [11], 1.12 fold enrichment (6-mer frequency, TF over GST control); in test [12], 1.81 fold enrichment (6-mer frequency, TF over GST control). The binding signal in test [13] is 1 fold enrichment (6-mer frequency, TF over GST control); in test [14], 1.01 fold enrichment (6-mer frequency, TF over GST control); in test [15], 1.06 fold enrichment (6-mer frequency, TF over GST control); in test [16], 1.03 fold enrichment (6-mer frequency, TF over GST control).
